Measured values published in PubChem BioAssay (Tox21).
Values without a mark were called inactive. Records with an inconclusive call do not appear. Entries that show only a call come without a potency. The source made the active and inactive calls. Unless noted, the call rests on the fitted dose curve.

Columns and labels:
[1] = Nuclear factor erythroid 2-related factor 2/antioxidant responsive element (Nrf2/ARE) small molecule agonists: qHTS cell viability counter screen in human keratinocytes (AID 1919968; active means well fitted curve in the direction sought with a large enough effect in the repeat runs; an effect the other way counts as inactive or inconclusive; further: nearly all actives have a fitted effect of over 55% in size)
In short: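 Viability counter-screen: KeratinoSens reporter cells, DMSO-delivered compounds, 23 h at 37 C, CellTiter-Fluor fluorescence.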

[2] = Nuclear factor erythroid 2-related factor 2/antioxidant responsive element (Nrf2/ARE) small molecule agonists: luciferase reporter gene qHTS assay in human keratinocytes (AID 1919969); further: nearly all actives have a fitted effect of over 35% in size; further: potency means the concentration at half of the fitted maximal effect
[3] = biological target: Gonadotropin-releasing hormone receptor (Homo sapiens) (UniProt P30968); assay: Human gonadotropin-releasing hormone receptor (GnRHR) small molecule agonists, calcium flux assay in GnRHR-HEK293 cells (AID 1920063); further: nearly all actives have a fitted effect of over 35% in size
In short: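 Tox21-format agonist screen using human GnRHR-expressing HEK293 cells and a fluorescent calcium dye; kinetic 3-min fluorescence reading after compound addition, 15-point concentration series run in triplicate.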

[4] = biological target: KiSS-1 receptor (Homo sapiens) (UniProt Q969F8); assay: Human kisspeptin (KISS1R) small molecule agonists, calcium flux assay in KISS1R-HEK293 cells (AID 1920064; active means well fitted curve in the direction sought with a large enough effect in the repeat runs; an effect the other way counts as inactive or inconclusive)
In short: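 Intracellular calcium mobilization in KISS1R-HEK293 cells was recorded by fluorescence (Ex/Em 480/540) for 3 min following compound addition to cells pre-loaded 1 h with calcium dye.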

[5] = G protein-coupled receptor (GPCR) small molecule agonists, calcium flux assay: HEK293 wild type cell line counter screen (AID 1920065)
In short: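 In this agonist-mode screen, ATP is the positive control and DMSO the vehicle. Cells grow 18 h before a 1 h dye incubation at 37 C; signal is taken at Ex/Em 480/540 over 3 min.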

[6] = p53 small molecule agonists, cell-based qHTS assay with human liver microsomes (AID 1963577)
In short: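 Cells carrying a p53-responsive bla reporter were rested 5 h (37 C, 5% CO2) before compound transfer. Human liver microsomes plus NADPH, 0.5 mg/mL final apiece, supplied metabolism during the 16 h 37 C exposure.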

[7] = p53 small molecule agonists, cell-based qHTS assay with rat liver microsomes (AID 1963578)
In short: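 Fluorescence from a beta-lactamase reporter under a p53 response element was measured after cells had been incubated 16 h at 37 C with test compound and rat liver microsomes plus NADPH (0.5 mg/mL final each).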

[8] = p53 small molecule agonists, cell-based qHTS assay with human liver microsomes: qHTS cell viability counter screen (AID 1963579); further: nearly all actives have a fitted effect of over 45% in size; further: potency means the concentration at half of the fitted maximal effect
In short: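 Seed p53RE-bla cells at 4,000 per well; incubate 5 h at 37 C; add compound, human liver microsomes and NADPH; incubate 16 h at 37 C; add CellTiter-Glo; after 30 min at room temperature, read luminescence.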

[9] = p53 small molecule agonists, cell-based qHTS assay with rat liver microsomes: qHTS cell viability counter screen (AID 1963580); further: nearly all actives have a fitted effect of over 45% in size
In short: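 p53RE-bla HCT-116 cells were exposed 16 h at 37 C to compounds with rat liver microsomes (0.5 mg/mL) and NADPH (0.5 mg/mL). Viability was measured in the same wells as ATP content by CellTiter-Glo luminescence.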

[10] = biological target: Muscarinic acetylcholine receptor M1 (Homo sapiens) (UniProt P11229); assay: Cholinergic receptor muscarinic 1 (CHRM1) small molecule antagonists, cell-based qHTS assay (AID 1963588); further: nearly all actives have a fitted effect of over 40% in size
In short: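 CHRM1-CHO calcium-flux assay, antagonist mode. Cells were seeded 18 h, dye-loaded 1 h at 37 C and given compound for 5 min at RT, then acetylcholine was added at 50nM. FDSS fluorescence was read 3 min; 15 concentrations, three runs.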

[11] = biological target: Muscarinic acetylcholine receptor M1 (Homo sapiens) (UniProt P11229); assay: Cholinergic receptor muscarinic 1 (CHRM1) small molecule agonists, cell-based qHTS assay (AID 1963589); further: nearly all actives have a fitted effect of over 35% in size
In short: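 Stable CHRM1-CHO cells (human receptor) were incubated 18 h, dye-loaded for 1 h at 37 C and exposed to test compounds for agonist activity, with calcium-dependent fluorescence followed kinetically.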

[12] = cAMP Responsive Elements (CRE) small molecule agonists, cell-based qHTS assay (AID 1963590)
In short: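 FRET-based beta-lactamase readout (LiveBLAzer B/G, 2 h RT) quantified CRE activation in HEK 293T CRE-bla cells after 3 h treatment with DMSO-dissolved compounds.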

[13] = cAMP Responsive Elements (CRE) small molecule antagonists, cell-based qHTS assay (AID 1963591; active means well fitted inhibition curve with a large enough effect in the signal ratio in the repeat runs, not every such curve was filed as active; the % refers to the signal ratio)
In short: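 qHTS in CRE-bla HEK 293T cells: compound in DMSO, then 0.25 uM NKH477 (final), 3 h at 37 °C/5% CO2; beta-lactamase FRET read-out after 2 h substrate incubation.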

[14] = biological target: D(2) dopamine receptor (Homo sapiens) (UniProt P14416); assay: Dopamine D2 receptor (DRD2) small molecule agonists, cell-based qHTS assay (AID 1963594); further: nearly all actives have a fitted effect of over 35% in size; further: potency means the concentration at half of the fitted maximal effect
In short: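 HEK293 cells stably expressing human DRD2, pre-treated with PDE inhibitor Ro20-1724 (0.1 mM final) and compound 10 min at room temperature, then stimulated with NKH477 (200nM […]) for 30 min. cAMP read by HTRF (665/620 nm).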

[15] = biological target: D(2) dopamine receptor (Homo sapiens) (UniProt P14416); assay: Dopamine D2 receptor (DRD2) small molecule antagonists, cell-based qHTS assay (AID 1963595; active means well fitted inhibition curve with a large enough effect in the signal ratio in the repeat runs, with a control signal flat; the % refers to the signal ratio; further: potency means the concentration at half of the fitted maximal effect)
In short: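 Stable D2 receptor HEK293 line, 24 h after seeding. Compound preincubated 10 min, then quinpirole (12 nM) with forskolin analogue NKH477 (200 nM), 30 min, room temperature. Detection by time-resolved FRET of cAMP.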

[16] = p53 small molecule agonists, cell-based qHTS assay (AID 1963582; active means well fitted activation curve with a large enough effect in the signal ratio in the repeat runs, not every such curve was filed as active; the % refers to the signal ratio)
In short: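 Agonist activity was scored from beta-lactamase FRET fluorescence in p53RE-bla cells treated 16 h at 37 C with compounds in DMSO, substrate incubation being 2 h at room temperature.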

[17] = biological target: 5-hydroxytryptamine receptor 2A (Homo sapiens) (UniProt P28223); assay: 5-hydroxytryptamine receptor 2A (HTR2A) small molecule antagonists, cell-based qHTS assay (AID 1963586); further: nearly all actives have a fitted effect of over 45% in size
In short: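 Antagonist-mode intracellular calcium assay: DOI (4 nM) added after 5 min compound pre-incubation at room temperature to dye-loaded HTR2A-CHO cells. Fluorescence followed for 3 min, sampled every second.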

[18] = biological target: 5-hydroxytryptamine receptor 2A (Homo sapiens) (UniProt P28223); assay: 5-hydroxytryptamine receptor 2A (HTR2A) small molecule agonists, cell-based qHTS assay (AID 1963587); further: nearly all actives have a fitted effect of over 30% in size
In short: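 CHO cells stably expressing human HTR2A, plated 18 h, loaded with calcium dye 1 h at 37 C. Agonist mode: compounds added and intracellular calcium fluorescence recorded kinetically for 2 min at 1 sec intervals.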

[19] = biological target: Beta-2 adrenergic receptor (Homo sapiens) (UniProt P07550); assay: Adrenergic beta2 receptor (ADRB2) small molecule antagonists, cell-based qHTS assay (AID 1963592); further: series mostly up to about 92 µM; nearly all actives have a fitted effect of over 50% in size
In short: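 Cells (CHO, stable ADRB2 overexpression) incubated 18-20hr at 37C; compounds added from DMSO; agonist mix (1nM isoproterenol, 100uM IBMX, 25uM Ro-20-1724) added; 0.5hr RT; d2-cAMP and anti-cAMP-cryptate added; 1hr RT; 665/615 nm read.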

[20] = biological target: Beta-2 adrenergic receptor (Homo sapiens) (UniProt P07550); assay: Adrenergic beta2 receptor (ADRB2) small molecule agonists, cell-based qHTS assay (AID 1963593);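 further: CHO cells stably overexpressing human ADRB2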
In short: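 CHO cells stably over-expressing ADRB2 were plated overnight at 37C, then dosed with compounds plus a stimulation mix containing 100uM IBMX and 25uM Ro-20-1724 for 0.5hr at room temperature. cAMP was measured by HTRF competition, 1hr.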

Gonadotropin-releasing hormone receptor (Homo sapiens), sequence (P30968 whole entry, looked up): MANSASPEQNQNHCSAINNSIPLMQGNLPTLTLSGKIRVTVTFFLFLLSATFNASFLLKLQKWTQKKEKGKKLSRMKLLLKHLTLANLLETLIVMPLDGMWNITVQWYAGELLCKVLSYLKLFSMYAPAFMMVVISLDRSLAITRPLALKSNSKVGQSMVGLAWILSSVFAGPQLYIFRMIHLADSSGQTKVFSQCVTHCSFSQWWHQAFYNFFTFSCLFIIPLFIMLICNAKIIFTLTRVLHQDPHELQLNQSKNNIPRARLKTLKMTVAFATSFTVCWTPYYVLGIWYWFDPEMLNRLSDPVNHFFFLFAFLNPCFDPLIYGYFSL
Beta-2 adrenergic receptor (Homo sapiens), sequence (P07550 whole entry, looked up): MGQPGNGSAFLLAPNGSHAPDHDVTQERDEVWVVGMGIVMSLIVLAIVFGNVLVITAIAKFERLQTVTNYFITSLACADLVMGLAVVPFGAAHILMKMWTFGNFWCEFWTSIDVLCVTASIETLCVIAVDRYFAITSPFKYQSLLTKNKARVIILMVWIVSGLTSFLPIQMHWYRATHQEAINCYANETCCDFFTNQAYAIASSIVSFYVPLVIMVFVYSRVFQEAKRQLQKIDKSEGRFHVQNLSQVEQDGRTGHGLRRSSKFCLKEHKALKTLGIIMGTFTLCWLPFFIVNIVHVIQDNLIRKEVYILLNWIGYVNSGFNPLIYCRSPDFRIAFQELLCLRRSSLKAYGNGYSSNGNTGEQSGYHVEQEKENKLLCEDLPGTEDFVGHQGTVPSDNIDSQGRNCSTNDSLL
Muscarinic acetylcholine receptor M1 (Homo sapiens), sequence (P11229 whole entry, looked up): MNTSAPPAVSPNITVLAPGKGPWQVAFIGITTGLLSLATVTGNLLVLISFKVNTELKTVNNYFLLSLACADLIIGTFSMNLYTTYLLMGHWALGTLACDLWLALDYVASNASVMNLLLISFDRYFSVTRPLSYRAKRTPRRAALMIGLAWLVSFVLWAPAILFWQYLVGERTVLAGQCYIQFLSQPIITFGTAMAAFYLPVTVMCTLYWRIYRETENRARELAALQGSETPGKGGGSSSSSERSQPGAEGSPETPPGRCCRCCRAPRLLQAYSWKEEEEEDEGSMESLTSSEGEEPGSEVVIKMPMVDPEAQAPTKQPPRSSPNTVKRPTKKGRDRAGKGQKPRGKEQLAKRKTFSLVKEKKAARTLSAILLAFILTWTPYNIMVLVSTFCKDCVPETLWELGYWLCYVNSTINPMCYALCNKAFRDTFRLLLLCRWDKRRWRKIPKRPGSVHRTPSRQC
5-hydroxytryptamine receptor 2A (Homo sapiens), sequence (P28223 whole entry, looked up): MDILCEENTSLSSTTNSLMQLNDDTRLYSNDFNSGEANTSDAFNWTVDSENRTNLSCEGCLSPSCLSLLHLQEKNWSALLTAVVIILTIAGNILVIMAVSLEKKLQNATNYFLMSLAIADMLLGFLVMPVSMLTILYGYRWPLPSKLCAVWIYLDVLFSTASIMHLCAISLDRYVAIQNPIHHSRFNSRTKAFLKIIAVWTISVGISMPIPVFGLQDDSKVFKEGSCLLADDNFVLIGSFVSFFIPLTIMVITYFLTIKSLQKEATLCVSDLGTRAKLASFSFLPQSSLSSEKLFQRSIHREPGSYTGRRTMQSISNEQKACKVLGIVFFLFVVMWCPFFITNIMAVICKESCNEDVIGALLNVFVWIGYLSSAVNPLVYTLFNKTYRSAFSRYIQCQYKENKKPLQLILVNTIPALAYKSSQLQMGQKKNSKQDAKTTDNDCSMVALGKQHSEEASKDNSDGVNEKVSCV
D(2) dopamine receptor (Homo sapiens), sequence (P14416 whole entry, looked up): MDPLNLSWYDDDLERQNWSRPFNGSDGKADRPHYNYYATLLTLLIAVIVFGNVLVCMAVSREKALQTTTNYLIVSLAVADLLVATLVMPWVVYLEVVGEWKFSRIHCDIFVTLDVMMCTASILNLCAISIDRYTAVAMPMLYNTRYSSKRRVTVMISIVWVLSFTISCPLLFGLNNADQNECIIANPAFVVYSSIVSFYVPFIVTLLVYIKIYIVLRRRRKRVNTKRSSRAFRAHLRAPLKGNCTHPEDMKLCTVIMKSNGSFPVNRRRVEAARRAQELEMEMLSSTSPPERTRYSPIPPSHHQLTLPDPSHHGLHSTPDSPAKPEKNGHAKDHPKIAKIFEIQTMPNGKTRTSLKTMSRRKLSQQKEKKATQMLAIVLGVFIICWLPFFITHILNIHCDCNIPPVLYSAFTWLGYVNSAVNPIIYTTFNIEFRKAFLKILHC
KiSS-1 receptor (Homo sapiens), sequence (Q969F8 whole entry, looked up): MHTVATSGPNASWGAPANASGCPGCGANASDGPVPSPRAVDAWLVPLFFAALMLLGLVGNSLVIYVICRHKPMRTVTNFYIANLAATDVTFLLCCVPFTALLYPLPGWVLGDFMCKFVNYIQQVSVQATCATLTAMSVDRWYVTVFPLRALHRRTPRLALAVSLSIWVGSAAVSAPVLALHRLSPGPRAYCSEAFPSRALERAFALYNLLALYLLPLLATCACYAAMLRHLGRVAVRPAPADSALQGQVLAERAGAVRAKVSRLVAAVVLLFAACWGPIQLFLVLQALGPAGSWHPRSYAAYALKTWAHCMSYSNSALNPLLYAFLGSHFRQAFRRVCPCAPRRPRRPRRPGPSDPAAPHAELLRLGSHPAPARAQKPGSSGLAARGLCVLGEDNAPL

Structure (SMILES)	Potency [1]	Potency [2]	Potency [3]	outcome [4]	outcome [5]	Potency [6]	Potency [7]	Potency [8]	Potency [9]	Potency [10]	Potency [11]	Potency [12]	Potency [13]	Potency [14]	Potency [15]	Potency [16]	Potency [17]	Potency [18]	Potency [19]	Potency [20]
CCc1cc(Cl)c(OC)c(C(=O)NC[C@@H]2CCCN2CC)c1O	inactive	inactive	inactive	inactive	inactive	inactive	inactive	inactive	inactive	inactive	inactive	inactive	inactive	inactive	0.0033 µM (active)	–	–	–	–	–
OC[C@@H](O)C(O)[C@@H](O)CO (stereo partly specified)	inactive	inactive	inactive	inactive	inactive	inactive	inactive	inactive	–	inactive	inactive	inactive	inactive	inactive	inactive	inactive	inactive	inactive	inactive	–
CCCCCCCC[Si](OCC)(OCC)OCC	inactive	inactive	inactive	inactive	inactive	inactive	inactive	inactive	–	inactive	inactive	inactive	inactive	inactive	inactive	inactive	inactive	inactive	–	–
C=C1C[C@@]23CC[C@H]4[C@@](C)(CCC[C@@]4(C)C(=O)O[C@@H]4O[C@H](CO)[C@@H](O)[C@H](O)[C@H]4O)[C@@H]2CC[C@]1(O[C@@H]1O[C@H](CO)[C@@H](O)[C@H](O[C@@H]2O[C@H](CO)[C@@H](O)[C@H](O)[C@H]2O)[C@H]1O[C@@H]1O[C@H](CO)[C@@H](O)[C@H](O)[C@H]1O)C3	inactive	inactive	inactive	inactive	inactive	inactive	inactive	inactive	–	inactive	inactive	inactive	inactive	inactive	inactive	inactive	inactive	inactive	inactive	–
CC(CCc1ccccc1)NCC(O)c1ccc(O)c(C(N)=O)c1 (stereo unspecified)	inactive	inactive	inactive	inactive	inactive	inactive	inactive	inactive	inactive	–	–	–	inactive	3.31 µM (active)	inactive	–	–	–	–	–
CCCCC1=NC2(CCCC2)C(=O)N1Cc1ccc(-c2ccccc2-c2nn[nH]n2)cc1	inactive	inactive	inactive	inactive	inactive	inactive	inactive	inactive	inactive	–	–	–	–	inactive	inactive	–	–	–	inactive	–
Cc1ccc(C=O)s1	inactive	68.6 µM (active)	inactive	inactive	inactive	inactive	inactive	40.8 µM (active)	–	inactive	inactive	inactive	inactive	inactive	inactive	inactive	inactive	inactive	inactive	inactive
